According to article PMC4336329 (PLoS ONE, 2015):
In all, about 310,000 compounds went through this assay and about 14,000 (4.5%) showed an effect of 50% or more. Effects have a minus sign here. Shown is part of a subset that was picked to be rich in strong results.

What follows are molecules tested against human ether-à-go-go-related gene (hERG) potassium channel (human, UniProt Q12809) (assay: primary screen, population patch clamp on CHO cells stably expressing hERG; higher = less effect of the substance).
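Further: peak tail current of the secondary pulse compared with the same well before compound.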

Chain of human ether-à-go-go-related gene (hERG) potassium channel (Q12809 whole entry, looked up): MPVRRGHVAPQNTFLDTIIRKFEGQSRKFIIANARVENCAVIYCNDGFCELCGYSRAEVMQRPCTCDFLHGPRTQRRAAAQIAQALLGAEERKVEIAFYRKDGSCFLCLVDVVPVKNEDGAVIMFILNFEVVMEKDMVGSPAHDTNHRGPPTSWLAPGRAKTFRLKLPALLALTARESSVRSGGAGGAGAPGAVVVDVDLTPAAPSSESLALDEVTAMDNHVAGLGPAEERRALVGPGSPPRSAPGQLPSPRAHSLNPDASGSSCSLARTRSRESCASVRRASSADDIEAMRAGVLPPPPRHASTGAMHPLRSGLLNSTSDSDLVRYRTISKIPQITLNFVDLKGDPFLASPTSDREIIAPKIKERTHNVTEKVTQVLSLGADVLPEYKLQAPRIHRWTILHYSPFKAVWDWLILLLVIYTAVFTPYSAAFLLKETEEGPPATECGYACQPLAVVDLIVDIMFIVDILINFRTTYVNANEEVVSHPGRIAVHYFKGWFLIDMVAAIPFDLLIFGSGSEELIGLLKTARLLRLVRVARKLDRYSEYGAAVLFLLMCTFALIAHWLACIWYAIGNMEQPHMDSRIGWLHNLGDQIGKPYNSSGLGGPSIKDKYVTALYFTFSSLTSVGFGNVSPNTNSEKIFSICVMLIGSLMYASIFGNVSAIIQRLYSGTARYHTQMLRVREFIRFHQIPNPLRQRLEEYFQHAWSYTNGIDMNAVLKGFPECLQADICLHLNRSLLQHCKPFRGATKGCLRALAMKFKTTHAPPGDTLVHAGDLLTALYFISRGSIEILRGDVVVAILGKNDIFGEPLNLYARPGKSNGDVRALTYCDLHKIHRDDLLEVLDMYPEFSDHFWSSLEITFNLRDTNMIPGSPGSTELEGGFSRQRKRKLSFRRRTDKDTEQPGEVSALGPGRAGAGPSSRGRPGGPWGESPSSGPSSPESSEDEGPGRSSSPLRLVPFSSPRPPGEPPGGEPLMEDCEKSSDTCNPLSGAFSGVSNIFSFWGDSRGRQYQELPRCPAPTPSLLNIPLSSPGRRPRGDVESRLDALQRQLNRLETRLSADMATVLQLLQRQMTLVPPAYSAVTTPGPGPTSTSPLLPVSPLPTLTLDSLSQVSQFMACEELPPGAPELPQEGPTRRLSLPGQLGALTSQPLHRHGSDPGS

SMILES | hERG current change (%, negative = inhibition) at 10uM [%]
COc1ccccc1C(=O)Nc1ccnn1C1CCN(Cc2ccn[nH]2)CC1 | -36.1
CCC1Oc2ccccc2N(CC(=O)NCCCN2CCOCC2)C1=O (centres unmarked) | -4.71
CCOc1ccc(CN2CCCC(CO)(Cc3ccc(F)cc3)C2)cc1 (centres unmarked) | -62
CCN(C(=O)COC(=O)c1ccccc1NCCO)C1CCS(=O)(=O)C1 (centres unmarked) | -5.97
Cc1ccc(C(=O)N(C)CC(=O)Nc2cccc(F)c2)cc1S(=O)(=O)N1CCCCC1 | -10.5
CCCNC(=O)C(Cc1cccc(C#N)c1)NC(=O)c1ccc(C#N)cc1 (centres unmarked) | -55.9
COc1ccc(N2CCN(Cc3nnnn3C3CCCCC3)CC2)cc1 | 6.34
C=CCn1c(SCC(=O)NC2CCCC2)nc2sc(C)cc2c1=O | -5.84
CCCN(CCC)CCNC(=O)c1cc2c(C)nc3ccccc3c2o1 | -29.7
COc1ccc(C(=O)N/N=C(/C)c2cccc(NC(=O)c3ccncc3)c2)cc1OC | 8.48
COC(=O)C1=C(c2ccc(F)cc2OCc2ccccc2)C[C@@H]2CC[C@H]1N2C(=O)NC(C)C | -35.3
CCOC(=O)C1(Cc2cccc(F)c2)CCN(CC(O)CO)CC1 (centres unmarked) | 14.5
CCCNNC(=O)C(O)(c1cccc(C)c1)c1cccc(C)c1 | -2.43
Cc1cccn2c(=O)c3cc(C(=O)NCC4CCCO4)c(=N)n(Cc4cccnc4)c3nc12 (centres unmarked) | -95.1
CN(CCCN1CCOCC1)C(=O)c1ccc2nc(Cc3cccc(Cl)c3)oc2c1 | -6.26
O=C(NCCN1CCOCC1)C1CCN(c2ncnc3c2sc2cccc(F)c23)CC1 | -25.6
CCC(C)(C(=O)Nc1ccccc1C)N(C(=O)CNC(C)=O)c1ccc(C)cc1 (centres unmarked) | 14.8
CCC(=O)Nc1ccc(C(=O)CSc2nnc(-c3ccc(NS(=O)(=O)CC)cc3)o2)cc1OC | 5.26
Cc1ccc(S(=O)(=O)N(C)CC(=O)N2CCCc3ccccc32)cc1 | -16.1
COc1ccc(Cl)cc1NC(=O)C(C)Sc1nncn1C (centres unmarked) | 0.256
O=C(c1ccc(-c2ccccc2Cl)o1)N1CCN(c2ccccc2O)CC1 | 8.64
Cc1cccc(NC(=O)[C@@H](NC(=O)[C@@H]2Cc3ccccc3CN2)C(C)C)c1 | -62.4

SMILES | hERG current change (%, negative = inhibition) at 10uM [%]
O=C(NCCCNC(=O)c1cnccn1)c1cccc(Cl)c1 | -5.72
Cc1cc(C)c2nc(C)cc(N/N=C/c3ccc(O)cc3)c2c1 | -33.7
CCCCOP(=O)(c1ccc(N(C)C)cc1)C(O)c1ccc(N(C)C)cc1 (centres unmarked) | -5.3
CCOc1ccc(NC(=O)c2c(NC(=O)CN3CCCC3)sc3c2CCC3)cc1 | -3.84
COc1ccc(/C=N/n2cncn2)cc1Cn1nc(C)c([N+](=O)[O-])c1C | -53.6
Clc1cccc(OCCCCN2CCCCC2)c1 | -36.6
Cc1cccc(NC(=O)CN2CCN(C(=O)c3cncn3-c3ccc(F)cc3)CC2)c1C | -60.9
CCC(=O)N1CCc2cc(Br)cc(S(=O)(=O)N3CCCCCC3)c21 | -28.6
COC(=O)c1cccc(NC(=O)CCNC(=O)c2ccc([N+](=O)[O-])cc2)c1 | -48
O=C(Cc1ccc(Br)cc1)NC1CCN(Cc2ccccc2)CC1 | -56
CCOC(=O)C1(CCOc2ccccc2)CCN(C(=O)c2cncs2)CC1 | -70.7
O=C(CNc1cccc(S(=O)(=O)N2CCOCC2)c1)Nc1cccc(Br)c1 | -21.6
Cc1ccc(C(=O)COC(=O)CNC(=O)c2ccc(Br)o2)cc1[N+](=O)[O-] | 4.86
CCCOc1ccccc1C1CC(=O)NC2=C1C(=O)CCC2 (centres unmarked) | -1.24
CCN(C(=O)COc1ccccc1C(=O)NCc1ccccc1)C1CCS(=O)(=O)C1 (centres unmarked) | -22.1
O=C(/C=C/c1ccco1)Nc1cc(Cl)ccc1C(=O)O | -10.3
Cc1ccc(-n2c(C)nc3ccccc3c2=O)cc1C | -52.2
COc1ccc2nc(SCC(N)=O)[nH]c2c1 | -2.83
COc1ccc(-c2noc(CCCC(=O)Nc3cccnc3)n2)cc1OC | -6.97
COc1ccc(C2(O)CCN(CC(=O)Nc3nc(-c4ccccc4)cs3)CC2)cc1 | -10.1
Fc1ccc(-c2nc3ccccn3c2NCc2ccc3c(c2)OCO3)cc1 | -24.3
Cc1ccccc1CN1CCC(n2nccc2NC(=O)c2ccc3c(c2)OCO3)CC1 | -9.06

SMILES | hERG current change (%, negative = inhibition) at 10uM [%]
CCN1Cc2c(/C=C/c3ccccc3)nc3ccc(OC)cc3c2N(c2cccc(Cl)c2)C1 | -12.5
CCC1Oc2ccccc2N(CC(=O)NCCCN2CCN(CC)CC2)C1=O (centres unmarked) | 2.97
CC1CN(C(=O)C2CC(=O)N(c3ccc(Cl)cc3)C2)CC(C)O1 (centres unmarked) | -13.3
Cc1nc2ccc(Cl)cc2c(=O)n1-c1cccc(Cl)c1 | 3.78
COc1ccc(S(=O)(=O)N2CCc3ccccc32)cc1C(=O)Nc1ccc(C(N)=O)cc1 | 9.8
O=C(O)Cc1sc(Nc2ccccc2)nc1-c1ccc(Cl)cc1 | 14.6
NC(=O)c1cc([N+](=O)[O-])ccc1NCc1ccc(N)cc1 | 10.5
CCCN(CC(=O)Nc1ccc(F)c(F)c1F)C(=O)c1ccc(N2CCCC2=O)cc1 | -4.37
O=c1oc(Nc2ccc(F)cc2)nc2ccccc12 | 6.68
O=C(C[n+]1ccccc1)N/N=C/c1ccc(Cl)cc1.[Cl-] | -5.76
COc1ccccc1-n1cc2ccc([N+](=O)[O-])cc2n1 | 8.8
COc1ccc2nc(SC)c(C#N)cc2c1 | 15.1
O=C(NNC(=O)c1nn(-c2ccc(F)cc2)ccc1=O)c1ccccc1Cl | -5
CCN(CC)S(=O)(=O)c1ccc(N2CCOCC2)c(NC(=O)COc2ccccc2)c1 | -11.1
CCC(C)c1ccc(OCC(=O)O)cc1 (centres unmarked) | 11.5
O=C(Nc1ccccc1N1CCOCC1)c1ccc(Cl)c(S(=O)(=O)NCc2ccco2)c1 | -51.8
CCN(C(=O)COc1ccc(C(=O)c2ccccc2)cc1)c1ccccc1 | -18.9
COc1ccc2cc(C(c3nnnn3C3CCCCC3)N3CCCCCC3)c3nnnn3c2c1 (centres unmarked) | 4.6
CCOC(=O)c1c(NC(=O)COC(=O)CCOc2ccc(OCC)cc2)sc(C(=O)N(C)C)c1C | -8.87
O=C(CSc1nc2ccccc2c(=O)n1Cc1ccco1)N1CCCCCC1 | -76.4
O=C(C1CCCC1)N1CCC(CC2CC(c3ccc(Cl)cc3)=NO2)(C(=O)NCC2CCCCC2)CC1 (centres unmarked) | -24.1
CCCS(=O)(=O)Nc1cccc(-c2cn3c(n2)SCC3)c1 | -14.1

SMILES | hERG current change (%, negative = inhibition) at 10uM [%]
Cc1ccc(CSc2nnc(C)c(=O)[nH]2)cc1 | 10.9
CC1(c2ccc(OC(F)F)cc2)NC(=O)N(CC(=O)Nc2ccccc2)C1=O (centres unmarked) | -51.3
COc1cc(/C=C2\SC(=O)NC2=O)ccc1Oc1ccc([N+](=O)[O-])cc1[N+](=O)[O-] | 20.2
Cn1ncc(Cl)c1C(=O)N1CCN(c2cccc(Cl)c2)CC1 | -8.7
CNC(=O)CSc1nc2nn(-c3ccccc3)c(=O)c-2c2n1CCCCC2 | -37.2
O=C(NCCOc1ccccc1)c1cc2ccccc2o1 | -2.6
CCOc1ccccc1CN1CCN(Cc2cccc3c2OCO3)CC1CCO (centres unmarked) | -62.6
O=C(CN(C(=O)c1csnn1)c1ccc(F)c(Cl)c1)NCc1ccc(F)cc1 | 7.3
CCn1c(COc2ccccc2)nnc1SCC(=O)Nc1ccc2c(c1)OCCO2 | -6.9
COc1ccc(S(=O)(=O)N2CCCC2CNC(=O)C(=O)NCc2ccc(C)cc2)cc1 (centres unmarked) | -29.6
COc1ccc(C2(CNS(=O)(=O)c3ccc(C)cc3)CCOCC2)cc1 | 15.4
O=[N+]([O-])c1ccc(-c2cnc(NO)nc2)cc1 | -28
O=c1c2ccccc2nc(/C=C/c2ccccc2)n1CCCO | -8.23
COC(=O)C(C)(C(=O)OC)c1ccccc1[N+](=O)[O-] | 7.93
CCN(CC)S(=O)(=O)c1cccc(-c2nnc(SCC(N)=O)n2N)c1 | -28.9
Cc1ccc(C)c(OCC(O)CN2CCC(Cc3ccccc3)CC2)c1.Cl (centres unmarked) | -67.6
CN(C)CCN(Cc1ccco1)C(=O)c1cc2c(Cl)nc3ccccc3c2s1 | -70.1
Cl.O=C1CSC(c2ccc([N+](=O)[O-])cc2)N1CCN1CCCCC1 (centres unmarked) | -94.9
Cc1cc(C)c2nc(N3CCC(C(=O)NCc4cccnc4)CC3)sc2c1 | -79
Cc1cccc(S(=O)(=O)Nc2ccc(-c3ccc4nncn4n3)cc2)c1 | -123
